# JMJD2A Tudor = inhibitors of human JMJD2A Tudor domain. O75164. AlphaScreen JMJD2A-Tudor / H3K4me3 peptide binding. Potency, µM (highest dose often 114 µM), without a hit: at the top dose activity change, negative = inhibition, usual class: inhibitors. 4.4% of 390,000 active. AID 504339; further: on the % scale 0 is the no-effect control and ±100 the full control effect; nearly all actives have a fitted effect of over 50% in size
# Sfp inh = inhibitors of Bacillus subtilis Sfp phosphopantetheinyl transferase; Q9F4F7; Biochemical Sfp PPTase activity, qHTS; Potency, µM, for inactives: largest response in the series, negative = inhibition, hits mostly inhibitors; 3.5% of 310,000 active;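 further: the enzyme is Sfp with the accession as filed and its product quenches rhodamine fluorescence; 0% = enzyme reaction without inhibitor and -100% = no enzyme wells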
#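 Fluorescence-quenching assay: 15 nM Sfp-PPTase preincubated 15 min at room temperature with compound, then 5 uM rhodamine-CoA and 12.5 uM BHQ-2-labelled YbbR peptide added. Fluorescence (ex 525/em 598 nm) read at start and after 30 min; difference gives rate.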
# HP1b binding inh = HP1-beta chromodomain-methylated histone interaction inhibition | Potency, µM (titrated, usually from 114 µM), inactives show at the top dose activity change, negative = inhibition, hits mostly inhibitors | AlphaScreen HP1-beta / biotin-H3K9me3 peptide binding | 0.56% of 390,000 active | P83916; further: nearly all actives have a fitted effect of over 70% in size
# Target sequence (P83916 whole entry, looked up): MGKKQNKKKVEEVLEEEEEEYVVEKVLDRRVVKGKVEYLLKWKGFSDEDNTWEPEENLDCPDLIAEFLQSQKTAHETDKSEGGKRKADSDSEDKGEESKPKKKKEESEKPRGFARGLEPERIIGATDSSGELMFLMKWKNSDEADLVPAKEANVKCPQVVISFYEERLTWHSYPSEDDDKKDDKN
#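 HP1-beta protein (50 nM final) preincubated 30 min at room temperature with biotinylated H3(1-18)K9me3 peptide (50 nM) in PBS pH 7.4, 0.01% Tween-20, then compound added for 30 min. AlphaScreen streptavidin donor/nickel chelate acceptor beads (10 ug/mL final), 30 min dark, luminescence read.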
# G9a inh = blocks human histone lysine methyltransferase G9a. Q96KQ7. G9a H3K9 monomethylation, AlphaScreen, 2 h. Potency, µM (top dose mostly 102 µM), for inactives: at the top dose activity, negative = inhibition, most hits filed as inhibitors. 8.8% of 350,000 active. AID 504332; further: on the % scale 0 is the no-effect control and ±100 the full control effect; nearly all actives have a fitted effect of over 75% in size
# Target sequence (Q96KQ7 913-1193 limits assumed): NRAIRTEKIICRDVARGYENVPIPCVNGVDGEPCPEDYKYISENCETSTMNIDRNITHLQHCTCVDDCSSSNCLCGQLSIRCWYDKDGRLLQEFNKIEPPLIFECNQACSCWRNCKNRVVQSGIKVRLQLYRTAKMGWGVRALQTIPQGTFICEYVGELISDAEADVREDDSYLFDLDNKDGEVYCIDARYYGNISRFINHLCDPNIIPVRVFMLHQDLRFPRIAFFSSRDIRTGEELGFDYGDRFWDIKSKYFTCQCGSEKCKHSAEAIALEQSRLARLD
#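 Step 1: enzyme (final 20 nM) with compound, 15 min RT. Step 2: substrate peptide 500 nM and SAM 20 uM, 2 h RT. Step 3: anti-H3K9me1 antibody and AlphaScreen beads, 10 min, then plate read.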
# BAZ2B block = blocks human BAZ2B. AID 504333. Potency, µM (series often up to 114 µM), without a hit: at the highest dose activity change, negative = inhibition, hits mostly inhibitors. 4.4% of 360,000 active. AlphaScreen BAZ2B-H3K14Ac peptide displacement; further: on the % scale 0 is the no-effect control and ±100 the full control effect; nearly all actives have a fitted effect of over 60% in size
#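 Inhibition is scored as reduced AlphaScreen emission. The BAZ2B/b-H3(5-23)K14Ac complex (50 nM each) in PBS pH 7.4, 0.01% Tween-20 meets compound (up to 110 uM) for 30 min at RT before bead addition.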
# The depositor's hits bear a star; ? = inconclusive; · = no result shown; [ ] = remark or other dose. This is a sample that favours compounds with a hit; in the whole collection about 12% have one here. The call rests on the fitted dose curve; in most records, active means well fitted curve in the direction sought with a large enough effect; inconclusive means small, poorly fitted or top-dose-only effect, or another doubt; inactive means no such curve, though single readings can be large; an effect the other way counts as inactive or inconclusive. Potency means the concentration at half of the fitted maximal effect.
SMILES,JMJD2A Tudor,Sfp inh,HP1b binding inh,G9a inh,BAZ2B block
COc1ccc2c(c1)O[C@H](c1ccc3c(c1)OCO3)[C@@H](OC(=O)NCCc1ccc(OC)c(OC)c1)C2=O,·,-7%,·,·,·
Cc1ccc(-c2nc3ccccc3c(=O)n2N)cc1,4%,6%,37%,8%,-20%
COC(=O)c1c(N2C(=O)Nc3ccccc3N2O)sc2c1CCCC2,-9%,5%,-1%,-9%[59 µM],-1%
Cc1ccc(-c2c[n+](CC(=O)c3ccc(Br)cc3)c3n2CCCCC3)cc1,-30%,?,22%,45µM*,?
COCCN=c1scc(-c2ccc3c(c2)NC(=O)CO3)n1/N=C(\C)c1ccc(O)cc1,22µM*,89µM*,?,·,28µM*
O=c1cc(N2CCNCC2)nc2sc(-c3ccncc3)nn12,-32%,·,·,·,·
Cn1c(SCc2cccnc2)nc2c(c1=O)SCC2,-15%,-20%,24%,18%[59 µM],?
CC(=O)NC1CCC(=O)C=C1c1ccccc1 (configuration not stated),-8%,·,23%,·,·
O=c1[nH]c2c(s1)C(c1ccco1)C1C3CCC(C3)C1S2 (configuration not stated),?,45µM*,-13%,7.9µM*,50µM*
S=c1[nH]nc(CCc2nc3ccccc3[nH]2)n1-c1ccccc1,-94%,?,16%,?,-11%
CC(=NNC(=S)N1CCC1)c1ccccn1,20µM*,·,15%,·,·
CC(C)OC(=O)C[C@H](NC(=O)OC(C)(C)C)c1ccccc1,·,-2%,·,·,·
CN(C)c1ccc(C(CNC(=O)c2ccc(C(C)(C)C)cc2)N2CCOCC2)cc1 (configuration not stated),?,·,-10%,11µM*,35µM*
Cc1ccc(N2C(=O)CS/C2=C(\C(Cl)=C(Cl)Cl)[N+](=O)[O-])cc1,40µM*,-28%,?,20µM*,45µM*
COc1cc(-c2nc(CN3CCN(C(=O)c4ccco4)CC3)c(C)o2)ccc1F,-31%,8%,22%,-5%,?
Cc1cc(C)c2nc(NNC(=O)c3cc(-c4cccs4)nc4ccccc34)sc2c1,?,-27%,36%,32µM*,?
CCc1ccc(C2CC(c3ccccc3Cl)Nc3nc(N)nn32)cc1 (configuration not stated),-26%,-5%,31%,11µM*,-13%
CSc1nsc(SCC(=O)Nc2ccc(Cl)c(C(=O)O)c2)n1,-4%,2%,5%,50µM*,-12%
COc1ccc(C(=O)NCCCOC(C)C)cc1OC1CCN(C(C)=O)CC1,-11%,19%,14%,·,-6%
CC1CCc2c(sc(/N=C/N(C)C)c2C#N)C1 (configuration not stated),-31%,5%,-4%,22µM*,40µM*
CC(C)CC(=O)Nc1nnc(SCc2cc(=O)n3ccccc3n2)s1,-7%,·,24%[57 µM],29%[59 µM],3%
CC(=O)c1nc(N2C(=O)CC(Cc3ccc(C)cc3)C2=O)sc1C (configuration not stated),-24%,13%,37%,1.4µM*,?
COc1cc(CNn2c(C)n[nH]c2=S)cc(Br)c1OCc1ccc(F)cc1,-31%,-10%,3%,22µM*,?
Cc1cccn2c(=O)c3cc(C(N)=S)c(=N)n(CCCN4CCOCC4)c3nc12,-31%,-27%,26%,45µM*,-33%
Cc1cc(NC(=O)CSc2ccc(-c3ccc(Br)cc3)nn2)no1,1%,-7%,40%,-25%,-12%
Cc1cc(NS(=O)(=O)c2ccccc2)cc(Cl)c1O,89µM*,79µM*,-26%,2.2µM*,12%
O=C(O)c1cc(NS(=O)(=O)c2ccc(N3CCOCC3)c([N+](=O)[O-])c2)cc(C(=O)O)c1,6%[57.1 µM],20%,38%,-9%[59 µM],2%
CS(=O)(=O)N1N=C(c2ccco2)CC1c1ccc(Cl)cc1 (configuration not stated),-17%,-5%,6%,50µM*,-6%
Cc1ccc(C)c(CSc2nnc3[nH]c(=O)cc(C)n23)c1,-7%,·,31%,3%[59 µM],-1%
O=C(CCSc1ccc(Cl)cc1)c1ccco1,27%,8%,66%,-3%[2.33 µM],9%

# Compound activity deposited in PubChem by National Center for Advancing Translational Sciences (NCATS).
